{"source": "PubChem BioAssay (Tox21)", "note": "Values joined by “and” are separate entries in the source; they are usually repeats but may differ in a detail not shown here. Equal entries are not always repeated. Records with an inconclusive call do not appear. Where a call stands in place of a potency, no number is given. Active and inactive are the calls of the source. The call rests on the fitted dose curve; in most records, active means well fitted inhibition curve with a large enough effect in the signal ratio in the repeat runs; inconclusive means weak or mixed curves, or effect the other way; inactive means flat fitted curve, though single readings scatter; the % refers to the signal ratio. Potency means the concentration at half of the fitted maximal effect."}
{"assay": "qHTS assay for small molecule disruptors of the mitochondrial membrane potential (AID 720635)", "settings": "HepG2 mitochondrial membrane potential, Mito-MPS dye ratio; series mostly up to 83.2 µM", "from_the_text": "U.S. Tox21 Program National Center for Advancing Translational Sciences [NCATS] NIH Chemical Genomics Center [NCGC] U.S. Environmental Protection Agency [EPA] National Institutes of Environmental Health Sciences [NIEHS] National Toxicology Program [NTP] U.S. Food and Drug Administration [FDA] Tox21 Assay Overview: Mitochondrial membrane potential (MMP), one of the parameters for mitochondrial function, is generated by mitochondrial electron transport chain that creates an electrochemical gradient by a series of redox reactions. This gradient drives the synthesis of ATP, a crucial molecule for various cellular processes. Measuring MMP in living cells is commonly used to assess the effect of chemicals on mitochondrial function. […] The dye accumulates in the mitochondria of healthy cells as aggregates, with red fluorescence. The mitochondrial potential collapses and the dye can no longer accumulate in the mitochondria and remains in the cytoplasm in monomers, with green fluorescence.\nTox21 Assay Protocol Summary: 2,000 HepG2 cells in 5 uL/well were dispensed into black, clear-bottom 1536-well plates using a Multidrop Combi (Thermo Scientific) dispenser. The assay plates were incubated overnight at 37C to allow cells to attach to the wells, followed by the transfer of 23 nL compound or DMSO vehicle by a pin tool (Kalypsys). The plates were incubated for 1 hr at 37C and 5% CO2, followed by the addition of 5 uL of 2X Mito-MPS dye (BD Biosciences) into each well using Flying Reagent Dispenser (Aurora Discovery) and then following 30 min incubation at 37C. Fluorescence intensity (490nm excitation and 535nm emission for monomers; and 540nm excitation and 590nm emissions for aggregates) was measured using an Envision plate reader."}
{"smiles": "N#CC1(N=NC2(C#N)CCCCC2)CCCCC1", "Potency": "inactive"}
{"smiles": "CCc1cnc(C2=NC(C)(C(C)C)C(=O)N2)c(C(=O)O)c1", "note": "(stereo not given)", "Potency": "inactive"}
{"smiles": "O=C1NC(=O)C(=O)C(=O)N1", "Potency": "inactive"}
{"smiles": "COc1cc(CC(C)N)c(OC)cc1Br", "note": "(stereo not given)", "Potency": "inactive"}
{"smiles": "C[C@H]1O[C@H](OC2[C@@H](O)[C@@H](O)C(O)[C@H](O)[C@H]2O)[C@@H](N)C[C@@H]1N=C(N)C(=O)O", "note": "(stereo not given in full)", "Potency": "inactive"}
{"smiles": "O=C(O)c1cc(Cl)ccc1Cl", "Potency": "inactive"}
{"smiles": "CCC(C)(C)c1ccc(O)c(C(C)(C)CC)c1", "Potency": "1.52 µM (active) and 1.37 µM (active)"}
{"smiles": "CC(C)(C)CC(C)(C)c1ccc(O)cc1", "Potency": "3.35 µM (active) and 1.72 µM (active)"}
{"smiles": "O=S(=O)(Cl)Cl", "Potency": "inactive"}
{"smiles": "COC1CC(=C(c2cccs2)c2cccs2)C[N+](C)(C)C1", "note": "(stereo not given)", "Potency": "inactive"}
{"smiles": "C[C@H]1[C@@H]2Cc3ccc(O)cc3[C@@]1(C)CCN2C", "Potency": "inactive"}
{"smiles": "Cc1ccc(N)c(C)c1", "Potency": "inactive"}
{"smiles": "Oc1cccc(Cl)c1", "Potency": "53.8 µM (active)"}
{"smiles": "CCCBr", "Potency": "inactive"}
{"smiles": "CCOC(=O)NC(O)C(Cl)(Cl)Cl", "note": "(stereo not given)", "Potency": "inactive"}
{"smiles": "COc1ccc2c(c1OC)C(=O)O[C@H]2[C@@H]1c2cc3c(cc2CCN1C)OCO3", "Potency": "inactive"}
{"smiles": "CC(C)(C)N(NC(=O)c1ccc(Cl)cc1)C(=O)c1ccccc1", "Potency": "60.8 µM (active)"}
{"smiles": "C[C@]12CC[C@H]3[C@@H](CCC4=CC(=O)CC[C@@H]43)[C@@H]1CC[C@@H]2OC(=O)CCc1ccccc1", "Potency": "inactive"}
{"smiles": "C=C(Cl)Cl", "Potency": "inactive"}
{"smiles": "COc1ccccc1N1CCNCC1", "Potency": "inactive"}
{"smiles": "NCCc1cc(O)c(O)cc1O", "Potency": "inactive"}
{"smiles": "CCOP(=S)(OCC)Oc1ccc(S(C)=O)cc1", "note": "(stereo not given)", "Potency": "inactive"}
{"smiles": "CC1(C)CC(=O)CC(C)(C)N1[O]", "Potency": "inactive"}
{"smiles": "O=C1c2ccccc2C(=O)N1SC(Cl)(Cl)Cl", "Potency": "4.79 µM (active) and 7.7 µM (active)"}
{"smiles": "CCCC[N+]1(C)[C@@H]2CC(OC(=O)[C@H](CO)c3ccccc3)C[C@H]1[C@@H]1O[C@@H]12", "note": "(stereo not given in full)", "Potency": "inactive"}
{"smiles": "CN(C)C(=O)Nc1cccc(OC(=O)NC(C)(C)C)c1", "Potency": "inactive"}
{"smiles": "CC(Oc1cccc(Cl)c1)C(=O)O", "note": "(stereo not given)", "Potency": "inactive"}
{"smiles": "C=CCc1ccc(OC(=O)Cc2ccccc2)c(OC)c1", "Potency": "inactive"}
{"smiles": "O=C(NCNC(=O)NC1C(=O)NC(=O)N1CO)NC1C(=O)NC(=O)N1CO", "note": "(stereo not given)", "Potency": "inactive"}
{"smiles": "Clc1ccc(Cl)c(Cl)c1", "Potency": "inactive"}
{"smiles": "c1ccc2c(c1)-c1cccc3cccc-2c13", "Potency": "61.7 µM (active) and 61.1 µM (active)"}
{"smiles": "C[N+]1(CCF)[C@@H]2CC[C@H]1CC(OC(=O)C(O)(c1ccccc1)c1ccccc1)C2", "note": "(stereo not given in full)", "Potency": "inactive"}
{"smiles": "CCCCCCCCP(=O)(O)O", "Potency": "inactive"}
{"smiles": "CCCCC(CC)CO[N+](=O)[O-]", "note": "(stereo not given)", "Potency": "inactive"}
{"smiles": "Clc1ccc2ccccc2c1", "Potency": "inactive"}
{"smiles": "CC(C)CCON=O", "Potency": "inactive"}
{"smiles": "O=C(Cc1ccccc1)OCCc1ccccc1", "Potency": "inactive"}
{"smiles": "OCCCl", "Potency": "inactive"}
{"smiles": "CCCC1CCCCN1", "note": "(stereo not given)", "Potency": "inactive"}
{"smiles": "CC(C)[C@@H](C(=O)O[C@@H](C#N)c1cccc(Oc2ccccc2)c1)c1ccc(Cl)cc1", "Potency": "12.4 µM (active) and 30.6 µM (active)"}
